From the supplement of paper PMC11417369 come the findings set out here.

± gives the standard deviation of the averaged measurements. Whole data set: some 25,000 sequences, median “ln(normalized median fluorescence intensity)” near 7.9, cut for the highest 2% near 11. Many of the other results were omitted from the sample, so the highest values are more common in it than they were.

This assay deals with PfAP2-I AP2 domain 3 (GST-tagged). Put plainly: gcPBM binding intensity (ln(normalized median fluorescence intensity)); higher = stronger DNA binding. The procedure, abridged:
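Binding intensity is the highest Masliner-normalised natural-log median intensity over replicate spots in either probe orientation. To obtain it, GST-tagged P. falciparum DNA-binding domains made in E. coli were incubated for 1 h on an Agilent 4 × 180k array of primer-extended double-stranded 36-bp intergenic genomic probes plus negative controls. Detection used Alexa488 anti-GST antibody with scanning at 488 nm.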
For “ATCTATGATATATACACACACATGTATAAATAAATA [CACACA_site7012]”, the “gcPBM binding intensity (ln)” value came out at 7.75 ± 0.47.
As to “TCTTTTTTTTTTATTTGTACTTATTTTTTTCAAAAA [XGTACX_site3403]”, the “gcPBM binding intensity (ln)” value was 8.24 ± 0.51.
As to “ATATAATAAATGTAGGTGCATAAAAATATTTTGTTA [GTGCAC_site9780]”, the “gcPBM binding intensity (ln)” value came to 11 ± 0.45.
As for “AAATATTTATAAATTGCACACAAATAATAACATTAT [CACACA_site8737]”, the “gcPBM binding intensity (ln)” value worked out at 8.47 ± 0.099.
Turning to “AATCACAACGAACACACACACAAAAAAAAAAAAAAA [CACACA_site6790]”, the “gcPBM binding intensity (ln)” value was determined as 7.96 ± 0.54.
For “TATATTTAGAGAGAGACACACAAAGGGACTTACACA [CACACA_site2545]” the value was 7.82 ± 0.71.
Take “AATATTTTTCAATTTCATGTGCATTCATTGAAGTTA [CACACA_negctrl_site1232]”: the “gcPBM binding intensity (ln)” value is 8.76 ± 0.37.
Turning to “GTATTATATATATAGGTGCATATATATATATAAATA [GTGCAC_site9787]”, the “gcPBM binding intensity (ln)” value turned out to be 10.6 ± 0.33.
Regarding “ATATGTAGATGATATTATTACTTTTCAAAAATTCAA [CACACA_negctrl_site933]”, the “gcPBM binding intensity (ln)” value stood at 7.58 ± 0.39.
As for TTATAAATTTAAAAAGTGCATAATAATAACAAAAAG, the “gcPBM binding intensity (ln)” value was 11.2 ± 0.67.
In the case of “CCTACAATTCGTAATACACACACATATATATATATA [CACACA_site9251]”, the “gcPBM binding intensity (ln)” value came out at 9.29 ± 0.25.
For “TAATATATAACGTGCACACACACATTTACGTATGAA [CACACA_site1832]” the value was 10.86 ± 0.064; for “TCGTGCATAAATCATACACACACACCGATATATATA [CACACA_site8767]”, 11.3 ± 0.67.
For “GAAAATATAAAAAAAAGTACATTTTCTCTAAATATA [XGTACX_site2441]” the value was 7.57 ± 0.35.
As to “ATTTAATATCACAATATATTTTTTACCCTTATCAGC [CACACA_negctrl_site491]”, the “gcPBM binding intensity (ln)” value is 7.59 ± 0.76.
For “ACATATATTTTTTTTTGTACATATAAATATATATAT [XGTACX_site6491]”, the “gcPBM binding intensity (ln)” value is 8.7 ± 0.39.
For “ATGTTACACCGACACACACACATAAAAAAACAAAAA [CACACA_site5750]” the value was 8.15 ± 0.34; for “AGATATTATAATTAATGTACAAAAAGAAAAAATAGA [XGTACX_site8964]”, 7.86 ± 0.64.
As for “AAAGATGGAGTGATATGTACTGATATATTATTATAT [XGTACX_site6500]”, the figure is 7.62 ± 0.67; as for ATATATAATTCCCAAGTGCATTTATTTTAATTATTA, 10.2 ± 0.12; as for “AATACATATTCAAAGGTGCAAAATAAAAATATACAT [GTGCAC_site9743]”, 11.2 ± 0.44.
Turning to “ATTATTATTATATTTTGTACATATGTAACAATATAT [XGTACX_site5780]”, the “gcPBM binding intensity (ln)” value was determined as 7.83 ± 0.47.
For “TAGAATGTATGTAGTGCACACCTCTATAATATATTA [CACACA_site1873]” the value was 11.3 ± 0.6; for “GGAAATTTCAATATTTGTACATATATATATATATAT [XGTACX_site3222]”, 9.56 ± 0.6; for “ACAATATGCAAAAAGTGTACACATTCATTTATATAA [XGTACX_site1061]”, 8.34 ± 0.32.
Turning to “TGGTATATTATTTTTTGTACACATAAATGAAACATT [XGTACX_site5345]”, the “gcPBM binding intensity (ln)” value is 8.04 ± 0.22.
For the sequence “TTTTATATTTTATGCACACTTATAAGAAATATGTAC [CACACA_site3040]”, the “gcPBM binding intensity (ln)” value was determined as 10.5 ± 0.52.
“AATTAAATTACTTATACACACATAAAATGTCTGTAT [CACACA_site997]”: the “gcPBM binding intensity (ln)” value stood at 7.76 ± 0.34.
As for “CATATAAATATTTGTGCACACAATTATTAATAATTA [CACACA_site3884]”, the “gcPBM binding intensity (ln)” value is 11.3 ± 0.23.
For “CATATAAGACAAAAGGTGCAATTTTAATGCTTTTAT [GTGCAC_site9432]” the value was 9.99 ± 0.071; for “TATAAATATCTGAATTGTACAGGTGAAAAAAAAAAT [XGTACX_site1867]”, 8.04 ± 0.62.
“TGTAATAATTATTGCACGCACACAAAAACCTATAGA [CACACA_site2932]”: the “gcPBM binding intensity (ln)” value turned out to be 10.8 ± 0.88.
As for “AATGTACGTTTTATAACACACACACTAATAAAAAAA [CACACA_site9286]”, the figure is 8.23 ± 0.36.
For CTAAATTATAGATCAGTGCAATTTAATATGAGTCCA the value was 8.91 ± 0.22; for “ATCCTTTATAAATAAGTGCATATAAAAAATAATATT [GTGCAC_site9759]”, 10.1 ± 0.3; for “AATATAATATAATGCACACATAAACAAAAAAAAAAA [CACACA_site783]”, 11.2 ± 1.
For the sequence “AAAAAAAAATAATATTGTACACACATAAATTCTTTG [XGTACX_site4315]”, the “gcPBM binding intensity (ln)” value was 7.51 ± 0.47.
As for “ATTATAATGGTAAAGTGTACAAATTTTTATTACACC [XGTACX_site5274]”, the figure is 8.49 ± 0.092; as for “TTTGTGTATATAACAGTGCAATATTATAAATATAAA [GTGCAC_site9750]”, 10.5 ± 0.51.
As for “AAAGAAAATAACAAAATTTTGAAAACATCACATTCG [CACACA_negctrl_site89]”, the figure is 7.63 ± 0.69; as for “TTCTTTATTTTTTCTACACACATTAGATATTCAAAG [CACACA_site7624]”, 8.02 ± 0.53; as for “AATTATACGAAATAAAACTTAATAGACAAAAAATTA [CACACA_negctrl_site1384]”, 7.54 ± 0.63.
As for “ATGTGATAGAAGTACACACACATATGTATTTATAAT [CACACA_site5075]”, the figure is 7.84 ± 0.59.
For “AATGCTATCATTAATGCACACATTTAAAATTAATAT [CACACA_site3548]”, the “gcPBM binding intensity (ln)” value amounted to 11 ± 0.55.
As to “GTATTTATAATACGGCGTACATAAAAAAAAAAAAAA [XGTACX_site3705]”, the “gcPBM binding intensity (ln)” value is 8.14 ± 0.45.
